# Measurements reported in the supplement of paper PMC10037445.
# In all, about 2,900 compounds were measured (“NF-kB SEAP reporter activity, fold change vs agonist alone”: median about 0.99, highest 2% from about 2.6 on). Only a selection was taken, and the highest values are over-represented in it overall.
# How the values were obtained:
# [1] = test system: RAW-Dual; assay: NF-kB SEAP reporter activity, fold change vs agonist alone; cytotoxicity flag (confluency mask): not cytotoxic; higher = enhanced NF-kB activity
# Summary of the method: (§1)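 Supernatant from RAW-Dual macrophages was read after 20 hours for IRF by QuantiLuc luminescence and for NF-κB by QuantiBlue absorbance at 620 nm. The cells (50,000 cells/well in DMEM, 384-well plates, 37 °C, 5% CO2) had received 50 nL of library stock by pin tool and, 1 h later, a PRR agonist. Reporter activity is expressed relative to agonist-alone wells as fold change, and wells were flagged cytotoxic if IncuCyte confluency was under 70% of agonist controls in both mask sets.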
# [2] = test system: RAW-Dual; assay: NF-kB SEAP reporter activity, fold change vs agonist alone; higher = enhanced NF-kB activity
# Summary of the method: as §1
# [3] = test system: RAW-Dual; assay: NF-kB SEAP reporter activity, fold change vs agonist alone; cytotoxicity flag (confluency mask): cytotoxic (confluency <70% of control); higher = enhanced NF-kB activity
# Summary of the method: as §1
# [4] = agonist: ODN 1826 (TLR9) 0.5 ug/mL
# [5] = agonist: Pam2CSK4 (TLR2/6) 0.1 ug/mL
# [6] = agonist: Pam3CSK4 (TLR2/1) 0.1 ug/mL
# [7] = library stock concentration (final ~1000-fold dilution): 10 mM, cytotoxicity flag (confluency mask): not cytotoxic, agonist: Imiquimod (TLR7) […]
# [8] = library stock concentration (final ~1000-fold dilution): 10 mM, cytotoxicity flag (confluency mask): not cytotoxic, agonist: MPLA (TLR4) […]
# [9] = library stock concentration (final ~1000-fold dilution): 10 mM, cytotoxicity flag (confluency mask): cytotoxic (confluency <70% of control), agonist: Imiquimod (TLR7) […]
# [10] = library stock concentration (final ~1000-fold dilution): 10 mM, cytotoxicity flag (confluency mask): cytotoxic (confluency <70% of control), agonist: MPLA (TLR4) […]
smiles,measurement,setting,value
CC(C)(C)NC(=O)C1CCC2C3CCC4NC(=O)C=CC4(C)C3CCC12C (configuration not stated) (library stock concentration (final ~1000-fold dilution): 10 mM),NF-kB SEAP reporter activity,[1]; agonist: LPS (TLR4) 0.1 ug/mL,0.988
same,NF-kB SEAP reporter activity,[1]; [4],0.946
same,NF-kB SEAP reporter activity,[1]; [5],0.943
same,NF-kB SEAP reporter activity,[1]; [6],0.998
CC(C)(C)NC(=O)C1CCC2C3CCC4NC(=O)C=CC4(C)C3CCC12C (configuration not stated),NF-kB SEAP reporter activity,[2]; [7],0.218
same,NF-kB SEAP reporter activity,[2]; [8],1.07
COc1ccc(-c2oc3c(CC=C(C)C)c(O)cc(O)c3c(=O)c2OC2OC(C)C(O)C(O)C2O)cc1 (configuration not stated) (library stock concentration (final ~1000-fold dilution): 10 mM),NF-kB SEAP reporter activity,[3]; agonist: LPS (TLR4) 0.1 ug/mL,2.22
same,NF-kB SEAP reporter activity,[3]; [4],0.553
same,NF-kB SEAP reporter activity,[3]; [5],0.251
same,NF-kB SEAP reporter activity,[3]; [6],0.457
COc1ccc(-c2oc3c(CC=C(C)C)c(O)cc(O)c3c(=O)c2OC2OC(C)C(O)C(O)C2O)cc1 (configuration not stated),NF-kB SEAP reporter activity,[2]; [9],1.82
same,NF-kB SEAP reporter activity,[2]; [10],1.45
CSC1(C(=O)Nc2ccc3[nH]nc(-c4ccc(OC(C)C)nc4)c3c2)CCN(CC(=O)N2CC=C(c3ccc(-c4ncn(C)n4)cc3)CC2)C1 (configuration not stated),NF-kB SEAP reporter activity,[2]; [7],0.202
same,NF-kB SEAP reporter activity,[2]; [8],0.321
CSC1(C(=O)Nc2ccc3[nH]nc(-c4ccc(OC(C)C)nc4)c3c2)CCN(CC(=O)N2CC=C(c3ccc(-c4ncn(C)n4)cc3)CC2)C1 (configuration not stated) (library stock concentration (final ~1000-fold dilution): 10 mM),NF-kB SEAP reporter activity,[1]; agonist: LPS (TLR4) 0.1 ug/mL,0.407
same,NF-kB SEAP reporter activity,[1]; [4],0.343
same,NF-kB SEAP reporter activity,[1]; [5],0.0837
same,NF-kB SEAP reporter activity,[1]; [6],0.136
CC(C)(C)c1nc(-c2ccc(NC(=O)Nc3cccc(C(F)(F)F)c3)c3ccccc23)c2c(N)nccn12 (library stock concentration (final ~1000-fold dilution): 10 mM),NF-kB SEAP reporter activity,[3]; agonist: LPS (TLR4) 0.1 ug/mL,0.488
same,NF-kB SEAP reporter activity,[3]; [4],0.163
same,NF-kB SEAP reporter activity,[3]; [5],0.0888
same,NF-kB SEAP reporter activity,[3]; [6],0.136
CC(C)(C)c1nc(-c2ccc(NC(=O)Nc3cccc(C(F)(F)F)c3)c3ccccc23)c2c(N)nccn12,NF-kB SEAP reporter activity,[2]; [9],0.139
same,NF-kB SEAP reporter activity,[2]; [10],0.252
CNC(=O)c1cc(Oc2ccc(NC(=O)Nc3ccc(Cl)c(C(F)(F)F)c3)c(F)c2)ccn1.O (library stock concentration (final ~1000-fold dilution): 10 mM),NF-kB SEAP reporter activity,[1]; agonist: LPS (TLR4) 0.1 ug/mL,0.727
same,NF-kB SEAP reporter activity,[1]; [4],0.502
same,NF-kB SEAP reporter activity,[1]; [5],0.166
same,NF-kB SEAP reporter activity,[1]; [6],0.205
CNC(=O)c1cc(Oc2ccc(NC(=O)Nc3ccc(Cl)c(C(F)(F)F)c3)c(F)c2)ccn1.O,NF-kB SEAP reporter activity,[2]; [8],1.58
Cc1[nH]c(C=C2C(=O)Nc3ccc(F)cc32)c(C)c1C(=O)NCCN1CCCC1,NF-kB SEAP reporter activity,"[2]; library stock concentration (final ~1000-fold dilution): 2 mM, cytotoxicity flag (confluency mask): not cytotoxic, agonist: MPLA (TLR4) […]",0.63
CCS(=O)(=O)Nc1ccc2c(c1)/C(=C(/Nc1ccc(CN3CCCCC3)cc1)c1ccccc1)C(=O)N2 (library stock concentration (final ~1000-fold dilution): 10 mM),NF-kB SEAP reporter activity,[3]; agonist: LPS (TLR4) 0.1 ug/mL,0.196
same,NF-kB SEAP reporter activity,[3]; [4],0.197
same,NF-kB SEAP reporter activity,[3]; [5],0.0873
same,NF-kB SEAP reporter activity,[3]; [6],0.163
Cc1[nH]c(C=C2C(=O)Nc3ccc(F)cc32)c(C)c1C(=O)NCCN1CCCC1 (library stock concentration (final ~1000-fold dilution): 2 mM),NF-kB SEAP reporter activity,[1]; agonist: LPS (TLR4) 0.1 ug/mL,1.04
same,NF-kB SEAP reporter activity,[1]; [4],0.183
same,NF-kB SEAP reporter activity,[1]; [5],0.266
same,NF-kB SEAP reporter activity,[1]; [6],0.414
COc1ccc2[nH]cc(C=C3C(=O)Nc4ccc(NC(=O)CCN5CCCCC5)cc43)c2c1 (library stock concentration (final ~1000-fold dilution): 10 mM),NF-kB SEAP reporter activity,[3]; agonist: LPS (TLR4) 0.1 ug/mL,4.16
same,NF-kB SEAP reporter activity,[3]; [4],0.42
same,NF-kB SEAP reporter activity,[3]; [5],1.36
same,NF-kB SEAP reporter activity,[3]; [6],2.01
CCS(=O)(=O)Nc1ccc2c(c1)/C(=C(/Nc1ccc(CN3CCCCC3)cc1)c1ccccc1)C(=O)N2,NF-kB SEAP reporter activity,[2]; [9],0.214
same,NF-kB SEAP reporter activity,[2]; [10],0.227
COc1ccc2[nH]cc(C=C3C(=O)Nc4ccc(NC(=O)CCN5CCCCC5)cc43)c2c1,NF-kB SEAP reporter activity,[2]; [9],1.4
same,NF-kB SEAP reporter activity,[2]; [10],2
CO[C@H](c1c(NC(=O)Nc2cnc(-n3nccn3)c(Cl)c2)cnc2cc(Cl)nn12)[C@@H](C)OC,NF-kB SEAP reporter activity,[2]; [7],0.986
same,NF-kB SEAP reporter activity,[2]; [8],0.994
CO[C@H](c1c(NC(=O)Nc2cnc(-n3nccn3)c(Cl)c2)cnc2cc(Cl)nn12)[C@@H](C)OC (library stock concentration (final ~1000-fold dilution): 10 mM),NF-kB SEAP reporter activity,[1]; agonist: LPS (TLR4) 0.1 ug/mL,1.37
same,NF-kB SEAP reporter activity,[1]; [4],0.862
same,NF-kB SEAP reporter activity,[1]; [5],0.76
same,NF-kB SEAP reporter activity,[1]; [6],0.777
C=Cc1c(C)c2cc3nc(cc4[nH]c(cc5nc(cc1[nH]2)C(C)=C5CCC(=O)O)c(CCC(=O)OC)c4C)C1(C)C3=CC=C(C(=O)OC)C1C(=O)OC (configuration not stated) (library stock concentration (final ~1000-fold dilution): 10 mM),NF-kB SEAP reporter activity,[3]; agonist: LPS (TLR4) 0.1 ug/mL,0.243
same,NF-kB SEAP reporter activity,[3]; [4],0.233
same,NF-kB SEAP reporter activity,[3]; [5],0.193
same,NF-kB SEAP reporter activity,[3]; [6],0.191
C=Cc1c(C)c2cc3nc(cc4[nH]c(cc5nc(cc1[nH]2)C(C)=C5CCC(=O)O)c(CCC(=O)OC)c4C)C1(C)C3=CC=C(C(=O)OC)C1C(=O)OC (configuration not stated),NF-kB SEAP reporter activity,[2]; [9],0.297
same,NF-kB SEAP reporter activity,[2]; [10],0.349
CNC(=O)c1cccc(-c2ccc3c(N4CCOCC4C)nc(N4CCOCC4C)nc3n2)c1 (configuration not stated),NF-kB SEAP reporter activity,[2]; [7],1.13
same,NF-kB SEAP reporter activity,[2]; [8],1.22
CNC(=O)c1cccc(-c2ccc3c(N4CCOCC4C)nc(N4CCOCC4C)nc3n2)c1 (configuration not stated) (library stock concentration (final ~1000-fold dilution): 10 mM),NF-kB SEAP reporter activity,[1]; agonist: LPS (TLR4) 0.1 ug/mL,1.11
same,NF-kB SEAP reporter activity,[1]; [4],0.489
same,NF-kB SEAP reporter activity,[1]; [5],0.376
same,NF-kB SEAP reporter activity,[1]; [6],0.57
Oc1c(Cl)cc(Cl)cc1Sc1cc(Cl)cc(Cl)c1O (library stock concentration (final ~1000-fold dilution): 10 mM),NF-kB SEAP reporter activity,[3]; agonist: LPS (TLR4) 0.1 ug/mL,3.19
same,NF-kB SEAP reporter activity,[3]; [4],1.08
same,NF-kB SEAP reporter activity,[3]; [5],0.362
same,NF-kB SEAP reporter activity,[3]; [6],0.801
Oc1c(Cl)cc(Cl)cc1Sc1cc(Cl)cc(Cl)c1O,NF-kB SEAP reporter activity,[2]; [9],1.81
same,NF-kB SEAP reporter activity,[2]; [10],1.6
CCC1(O)C(=O)OCc2c1cc1n(c2=O)Cc2cc3c(CN(C)C)c(O)ccc3nc2-1 (configuration not stated),NF-kB SEAP reporter activity,[2]; [7],1.46
same,NF-kB SEAP reporter activity,[2]; [8],1.93
